# This excerpt belongs to a sample that is enriched for hits.
# Dicer processing: inhibitors of Dicer pre-microRNA processing, primary screen, biochemical, cat-ELCCA, chemiluminescence; Endoribonuclease Dicer (Homo sapiens), Q9UPY3; cat-ELCCA pre-miR-21 Dicer processing; active compounds read high; z-score at 25 µM; 47,000 compounds, 6% hits; AID 1347074, 2019; in the data active means z-score above about 3, passing the limit was not always enough;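 further: plate controls were vehicle for no effect and no enzyme for full effect; higher signal means more uncleaved substrate so more Dicer inhibition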
# Numbers without * were called inactive.
SMILES,Dicer processing
COC(=O)c1ccc(S(=O)(=O)NC2Cc3ccccc3C2)n1C,1.1
COc1cccc(-c2nc(-c3ccc(Cl)cc3)no2)c1,3*
Cc1nnc2n1NC(c1ccc(Cl)cc1)C(C(=O)NCC(C)C)S2 (stereo unspecified),-1.2
COc1ccc(-c2nc(-c3ccc(Cl)cc3)no2)cc1OC,8.9
CCC(C)NC(=O)c1cnn2c1NC(c1ccc(Br)cc1)CC2C(F)(F)F (stereo unspecified),1.1
Cc1ccc2c(c1)C(C)(C)C1(C)N(Cc3ccccc3)C(=O)CN21 (stereo unspecified),-0.22
COc1ccc(-c2cnc3ncnn3c2N)cc1OC,0.53
O=C1CC(C(F)(F)F)=Nc2ccccc2N1,0.7
c1ccc(-c2ccc(-c3nc(-c4cccnc4)no3)cc2)cc1,3.2*
CC(=O)OCCNc1cc(C)c2noc3c2c1C(=O)c1ccccc1-3,-0.47
N#CC1=C2N=C(N)c3ccccc3N2C2=C(C(=O)CCC2)C1c1c(F)cccc1Cl (stereo unspecified),0.45
S=C(NNC(=S)Nc1ccccc1)Nc1ccccc1,14*
COc1cc(OC)cc(-c2nc3n(n2)C(c2ccccc2)C2=C(CCCC2=O)N3)c1 (stereo unspecified),2.4
CCOc1ccc(S(=O)(=O)N2CCSC2c2ccc(OC)c(OC)c2)cc1 (stereo unspecified),3.3*
CCOC(=O)c1sc(NC(=O)c2ccco2)nc1C,-1.4
NC(=O)c1c(NC(=O)CSc2ccc(Cl)cc2)sc2c1CCCC2,-1.4
COc1ccc(C2Oc3ccccc3C3CC(c4cc(OC)ccc4O)=NN32)c(OC)c1 (stereo unspecified),2.3
CCSCCOC(=O)C1=C(C)NC2=C(C(=O)CC(c3cccs3)C2)C1c1ccc(F)cc1 (stereo unspecified),0.18
CSc1nnc2c(n1)OC(C1CC=C(C)CC1)Nc1ccccc1-2 (stereo unspecified),3.2*
O=c1[nH]c(NCc2ccccc2)nc2sc3c(c12)CCCC3,0.23
O=C1CC(c2ccccc2)CC2=C1C(c1cccc(O)c1)Nc1ccccc1N2 (stereo unspecified),0.93
Cc1ccc(C)n1-c1ccc(SCC(=O)O)cc1,2
CC(C)=NNC(=S)Nc1ccc(Cl)cc1,6*
Cc1cc(=O)n(C)c(=O)n1CCCCN1CCOCC1,2.3
Nc1ccc(Cc2nc3ccc(C(=O)O)cc3[nH]2)cc1,1.7
SMILES,Dicer processing
CCNc1nc(SCc2ccc(F)cc2)nc2sc3c(c12)CCC(C)C3 (stereo unspecified),-1.6
CCOC(=O)CSc1nc(C)cc(C)c1C#N,-0.01
COC(Cn1c(-c2ccc(Cl)cc2)n[nH]c1=S)OC,0.59
COCc1nnc(NC(=O)COc2ccc(Cl)cc2)s1,0.02
CSc1ccc(C(Nc2ccccn2)c2ccc3ccc(C)nc3c2O)cc1 (stereo unspecified),-0.44
CCOc1ccc2c(c1)-c1c(sn(-c3ccc(OC)cc3)c1=S)C(C)(C)N2,6.7*
O=c1c(Cc2ccc(Cl)cc2Cl)c(-c2ccccc2)sc2ccccc12,-2.3
C/C(=N\Nc1c(Cl)cc(Cl)cc1Cl)c1ccc(C#CC(C)(C)O)s1,3.2*
CCOC(=O)CSC1=C(C#N)C(c2ccc(C(C)C)cc2)CC(=O)N1 (stereo unspecified),0.12
O=S(=O)(c1ccccc1)n1nc(-c2ccccc2)nc1NCc1ccccc1,1.5
COC(=O)c1cc(-c2cc(OC)ccc2OC)no1,0.69
C=C(C)CC1N(c2ccccc2)C(=O)C2C(C(=O)O)C3C=CC21O3 (stereo unspecified),-0.33
CCOC(=O)/C=C1\CSCC(C(=O)OCC)N1 (stereo unspecified),-2.3
O=C(OCc1ccccc1)C1=NNC2C(=O)N(c3ccc(Br)cc3)C(=O)C12 (stereo unspecified),3.5*
O=c1c2ccccc2c(-c2cccs2)nn1-c1ccccc1,-0.11
CCN1C(=O)C2(/C(=C(/O)c3ccc4c(c3)CC(C)O4)C(=O)C(=O)N2CCN(C)C)c2ccccc21 (stereo unspecified),-1.6
COc1cccc(-n2c(N)c(C#N)c3ccc([N+](=O)[O-])cc3c2=O)c1,-0.03
CC(=O)OCc1cc(/C=N/N(C(C)=O)c2ccccc2)nn1-c1ccccc1,3.5*
CC(C)(C)c1cc2nc(C(F)(F)F)cc(N/N=C/c3ccccc3)n2n1,0.12
CCCCc1ccc(Nc2ncc(C(=O)OCC)c(C(F)(F)F)n2)c(C)c1,-0.37
FC(F)(F)c1cccc(NN=C2C3CC4CC(C3)CC2C4)n1,1.6
CCN1C(=O)C(=O)c2cc(Br)ccc21,1.8
COc1ccc(/C=C/c2nn3c(Cc4ccccc4)nnc3s2)cc1,0.34
Oc1ccc(C2Oc3ccccc3C3CC(c4ccccc4O)=NN32)cc1 (stereo unspecified),18*
COc1ccc(C2CC(c3cc(Cl)ccc3O)=NN2)cc1OC (stereo unspecified),4.4*
SMILES,Dicer processing
O=c1oc2c(-c3ccccc3Cl)cc(O)cc2s1,3.6*
CS(=O)(=NS(=O)(=O)c1ccccc1C(F)(F)F)c1ccc(Cl)cc1 (stereo unspecified),-0.05
CC1=C(C)CC2C(=O)N(c3ccc(N4CCCCC4)cc3)C(=O)C2C1 (stereo unspecified),1.6
CCOC(=O)C1=C(C)Nc2nnnn2C1c1cc(OC)ccc1OC (stereo unspecified),1.6
CC(C)n1cc(/C(N)=N/OC(=O)c2ccccc2Cl)c(=O)n(Cc2ccccc2)c1=O,0.85
CC1(C)CC(=O)C2=C(C1)c1c(ccc3ccccc13)NC2c1ccccc1 (stereo unspecified),3
Cc1ccc2oc(-c3cccc(N)c3C)nc2c1,2.1
O=c1c(Cc2ccc(Cl)c(Cl)c2)c(-c2ccccc2)sc2ccccc12,-0.98
Nc1ccc(O)c(C(=O)O)c1,1.2
CCCOC(=O)C1=C(C)NC2=C(C(=O)CCC2)C1c1ccc(C)cc1 (stereo unspecified),0.83
CCCCCCSc1s[nH]c(=O)c1C#N,-1.1
Cc1nonc1NC(=O)Nc1ccncc1,44
CCn1c(Sc2c(C)c3cc4c(cc3[nH]c2=O)OCO4)nnc1-c1ccccc1,0.83
COc1ccccc1-n1cnc2cc(NCc3ccncc3)ccc21,5.3*
c1ccc(Cc2nnc3sc(-c4ccco4)nn23)cc1,-0.3
Nc1ccc2nc(-c3cccnc3)[nH]c2c1,0.6
COc1ccccc1NC(=O)Nc1c(SC)nsc1SC,-0.75
COCCCNC(=S)N1CCN(c2ccc([N+](=O)[O-])cn2)CC1,-3.4
COC(=O)c1sccc1NC(=O)C(Cl)Cl,-0.36
CNC(=O)C(C)NC(=O)OC(C)(C)C (stereo unspecified),0.96
Cn1c(Cc2nc(-c3cnccn3)no2)nnc1SCc1c(Cl)cccc1Cl,-1.4
CN(CCOC(=O)c1cc2ccccc2o1)C(C)(C)C,2.7
CC(C)NC(=O)Nc1csc(-c2ccc(C(F)(F)F)cc2)n1,-1.8
Cc1ccc(NC(=S)N(Cc2ccc(N(C)C)cc2)C(C)C)c(Cl)c1,0.5

# Screens deposited in PubChem by Center for Chemical Genomics, University of Michigan.
